The test relates to VDR homodimer (NR concentration 270 nM). The experiment in a line: PBM binding z-score (relative to random genomic background probes); higher = stronger binding; sequences stand for … in GC…GCGATTGACAGCGTAGAATGAAGG
In short, it runs like this:
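Ligand-free nuclear receptor dimers were bound for 1 h to custom Agilent 4×180K protein-binding microarrays. Detection used antibodies against each partner (one per run). Binding z-scores rest on regression-normalized fluorescence, with random background probes as the reference.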
Turning to GCGACTGGGCCATCAGCAGGTTACCATAACTTAA, the PBM binding z-score is -0.661.
For CCGACTGGGGCCGAAAGGTTACCATACCATCCGG, the PBM binding z-score is -0.349.
The result for GCTCGGAGGACAACGTCAGAGCTTTGTCCGTAGA reads -0.803.
The sequence TCATATTGGTAAAGGTGAAAGTCGAACGATATGA displayed a PBM binding z-score of -0.179.
The sequence TGAATGAGGTTCAAGATCAGGGAACGTGGCGTCG returned a PBM binding z-score of 1.64.
Turning to TAGCCTAGGTCATTCAGGGGCCAGGATAGAAAGC, the PBM binding z-score amounted to 1.6.
On to AGTCAAAGTTCATCTAGGTAATGTAAGATATGCT, for which the PBM binding z-score came out at 5.21.
Sequence CGAACTAGGTCACTGACAGGACAGTGAATAGTAA showed a PBM binding z-score of 0.448.
As for GATACAGGGTCAGCTAGAGGCTAGAGTATGGAAA, the PBM binding z-score came to 0.266.
Take TCTAGCAGGCCAGAGGGTAACTCAAGAGGTACGG: the PBM binding z-score was -0.49.
As to ATCTCTAGGTAGAGTTCAGTGAAAGATCGATAGA, the PBM binding z-score stood at 3.41.
With TGAATGAGGTTAAAGTTCAGGGAACGTGGCGTCG, the PBM binding z-score is 2.62.
Sequence TCTATTAGATGATTAGGGCAACCGAAACAGCGGA had a PBM binding z-score of 0.272.
The result for ATATGTAGGTTAAGGGTCATTCTGGTTGGTTCGC reads 4.43; that for CGTCCAAGGTCAAAGTTCAGTGAAGAGATGACGG, 4.39; that for GTTCGGAGGACAAGGTCAGAGCTTTGTCCGTAGA, 0.65.
The result for TCGAGTAGGGTACCAATGGGGCATTCAGCTTTCT reads -0.697.
The result for CGAACTAGGTCAAGAACAGTGAATCTCCGCACGC reads 0.197.
In the case of TCTTGTAGAGCAAAGGTTAAGAAAGCCGAAGCCT, the PBM binding z-score is -0.734.
The result for CCGACTGGGCCAAAAAGGTCATTGATGCCGATAA reads 2.14; that for AAAATGAGGTTACCAAAGATCAGGGAAACGCTTG, 0.152; that for TCATATAGGTAAACAGGGGAAAGTCCGTAAGTTA, 0.312.
CCAGAAAGGTGAGAAGGTAACTCAGCCTCGATTA had a PBM binding z-score of -0.238.
Sequence GCTTACGGGTCAAAGGTTATTGCATGAATAGAAT registered a PBM binding z-score of 1.81.
The result for CAAACTAGGTCAAATGTCAAAGTCGAGCCAACCA reads 1.05; that for CGAACTAGGTCATCCAGGACAGCGAATACATTGA, 1.93; that for TCATATAGGTAAACAGGTGACAGTCCGTAAGTTA, 0.168.
The result for GCAGACAGGTGAAACGCAGGTAACACAGGGTGGC reads -0.401.
The sequence AGAATGAGCTTATACGTAGATCAGGGAAGAAAGT yielded a PBM binding z-score of -0.447.
The result for TCTGCTAGGTCAGTTGGTAAGCTAACGAGCTGCC reads -0.694; that for TCTATTAGTTGATGGGCAACCGACGAGTCCGTTT, 0.831.
In the case of ACTACTTGGTCAGCTGAGGTCACACACAATTCGG, the PBM binding z-score amounted to 3.73.
ATCGAAAGGTCGAGCTGAGTATAGAGAAAGGGAA had a PBM binding z-score of 0.148.
The result for TCTGCTAGGTCAGTTGGTCACCTAACGAGCTGCC reads -0.466; that for CCGACTGGGGCATAAGGTTAGCATAAGCCAGCCC, -0.543.
The result for CGAACTAGGTTAGAACAGGACAGTGAAGGATGAT reads -0.137.
ATACCCAGGTGATCGTGAGGTCGTTGATACTAAC showed a PBM binding z-score of 2.52.
The result for TAGCCTAGGGCATGCGGGCCAGTATAGTGTCGGC reads -0.907; that for ATATGTAGGTTAGCTGTGGTCATTCAGACTAGGC, 0.494; that for TCTAGCAGGCCAGAGAGTCACTCAAGAGGTACGG, -0.865.

The values above are taken from the supplement of paper PMC6555819.
